# Reference: the OligoGym collection
# How the values were obtained:
# Assay in all cases: pooled miR-30 sensor sort-seq; sequence = guide strand
# Details in all cases: shRNA
# COL20A1 = biological target: COL20A1
# COL4A2 = biological target: COL4A2
# COL23A1 = biological target: COL23A1
# COL4A3BP = biological target: COL4A3BP
sequence,measurement,setting,value
TAGACAAGCACGCCAGACGGGG,sensor-assay potency score (higher = more potent),COL20A1,-1.06
TAGGGCTTGATCTCGTCCTCGG,sensor-assay potency score (higher = more potent),COL4A2,-0.228
TAGTAGTGGCAGGTGCCGCGGC,sensor-assay potency score (higher = more potent),COL4A2,-0.784
TTCTCCTGGAGTACCCTTCGTT,sensor-assay potency score (higher = more potent),COL4A2,-0.712
TTAAATCTCAGGGACAACGTGG,sensor-assay potency score (higher = more potent),COL4A2,-0.373
TTGAACTTGCTCTCTTCCCAGG,sensor-assay potency score (higher = more potent),COL20A1,-1.19
TTTAATGTCTTTCATTCCTGGC,sensor-assay potency score (higher = more potent),COL4A2,-0.64
TTCGCTAGTCCGTCCAACTTCT,sensor-assay potency score (higher = more potent),COL23A1,-0.113
TGTCACAATCTATTTGTCCTGG,sensor-assay potency score (higher = more potent),COL4A2,0.235
TTGGTCTCCTTTCTGTCCTGGG,sensor-assay potency score (higher = more potent),COL4A2,-0.772
TTGGTTGTGATTGTTCTGGAAT,sensor-assay potency score (higher = more potent),COL4A2,-0.89
TTCTCTCCACGCTCGCTCCGAT,sensor-assay potency score (higher = more potent),COL23A1,-1.13
TAGTAGCAGACATCACCAGGGT,sensor-assay potency score (higher = more potent),COL4A2,0.056
TTTGCCTGCACAGCCCACCTAG,sensor-assay potency score (higher = more potent),COL23A1,-1.12
TTTCTCTCCTTTAATGTCTTTC,sensor-assay potency score (higher = more potent),COL4A2,-0.595
TAGTCGATCACCACTGTGTCTC,sensor-assay potency score (higher = more potent),COL23A1,-0.624
TTTACGTCCCTGCAGTCCCGGG,sensor-assay potency score (higher = more potent),COL4A2,-1.37
TACAGGAAGGGCATGGTGCTGA,sensor-assay potency score (higher = more potent),COL4A2,-0.213
TTTGATAGCTTCGTCGCCTTCT,sensor-assay potency score (higher = more potent),COL4A2,0.156
TTGCATAGAATGTTGTCCCTGC,sensor-assay potency score (higher = more potent),COL4A3BP,0.716
TATCCGATCCACAAACTCCGCC,sensor-assay potency score (higher = more potent),COL4A2,-0.539
TCATAGTCGATCACCACTGTGT,sensor-assay potency score (higher = more potent),COL23A1,0.319
ATCTGTGTCACAATCTATTTGT,sensor-assay potency score (higher = more potent),COL4A2,-0.377
TTTGTAGTCGTTACACAGGAGG,sensor-assay potency score (higher = more potent),COL4A2,-1.03
TTGAGGGCATCCAAGATCCTGC,sensor-assay potency score (higher = more potent),COL23A1,-1.13
TCACATCTGTGTCACAATCTAT,sensor-assay potency score (higher = more potent),COL4A2,-0.621
TCACACACAGAACAGCGGCTGA,sensor-assay potency score (higher = more potent),COL4A2,-0.772
TAAATTTATAGTGTCCCCGATG,sensor-assay potency score (higher = more potent),COL4A2,-0.984
TTGCTTTGCCTGCACAGCCCAC,sensor-assay potency score (higher = more potent),COL23A1,-1.59
TGATTGTTCTGGAATCTCCTTT,sensor-assay potency score (higher = more potent),COL4A2,0.225
